Source: PubChem (Broad Institute)
Compounds with a hit are over-represented: about 3.1% of the library has one in this group of screens.
DENV2 CPE: DENV2-induced cell death inhibition | DENV2-infected cells, cytopathic effect rescue, plate reader | CPE inhibition, % at 9.99 µM | 350,000 tested, 1.7% active | AID 651640; in the data active means CPE inhibition above about 20%, passing the limit was not always enough; inconclusive means no clear call, values can overlap the other calls; tested in BHK-21 cells
RAD52 anneal inh: RAD52 (human) annealing inhibition; recombinant RAD52 DNA annealing, FRET fluorescence; inhibition, % at 18.7 µM; 360,000 tested, 0.46% active; AID 651710;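 active means every replicate showing at least 50% inhibition; inconclusive means mean inhibition at least 50% but not in every replicate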
GSIS activator: GLuc luminescence reporter in INS-1E cells, primary screen for activators of glucose-dependent secretion of insulin; INS-1E GLuc reporter insulin secretion, 2-3 h; activation, % at 16.6 µM; 370,000 tested, 0.61% active;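 active means lowest replicate activation of at least 40%, so every replicate reaches that level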
dFosB act: activators of mouse delta FosB homodimer. P13346. purified delta FosB, TAMRA-CDK5 oligo fluorescence polarization; percent of positive-control signal above neutral wells. activation, % at 25 µM. 340,000 tested, 0.99% active. AID 493131;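 active means mean activation above about 17%, with every replicate also reaching it, limit read from the data, passing the limit was not always enough; inconclusive means only one of the two conditions met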
MLL AF4-AF9 inh: MLL-AF4/AF9 protein interaction inhibition | P42568 | AlphaScreen, biotin-AF4 peptide binding to FLAG-AF9 | inhibition, % at 10 µM | 350,000 tested, 0.47% active | AID 651704;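 active means every replicate reaching a set inhibition limit, whatever the replicate mean, cut at about 25% in these data; inconclusive means mean inhibition reaches that limit but some replicates miss it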
RAD54 branch: inhibitors of human RAD54 branch migration; Q92698; RAD54 Holliday junction branch migration, FAM/BHQ fluorescence; inhibition, % at 10.4 µM; 360,000 tested, 0.14% active;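 active means mean normalized replicate activity at least 40 and at least half of replicates scoring 40 or more; inconclusive means only one of the two criteria met; inactive means mean below 40 and under half of replicates reaching 40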;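 further: inhibitors cause a drop in the FAM fluorescence signal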
Target sequence (Q92698 whole entry, looked up): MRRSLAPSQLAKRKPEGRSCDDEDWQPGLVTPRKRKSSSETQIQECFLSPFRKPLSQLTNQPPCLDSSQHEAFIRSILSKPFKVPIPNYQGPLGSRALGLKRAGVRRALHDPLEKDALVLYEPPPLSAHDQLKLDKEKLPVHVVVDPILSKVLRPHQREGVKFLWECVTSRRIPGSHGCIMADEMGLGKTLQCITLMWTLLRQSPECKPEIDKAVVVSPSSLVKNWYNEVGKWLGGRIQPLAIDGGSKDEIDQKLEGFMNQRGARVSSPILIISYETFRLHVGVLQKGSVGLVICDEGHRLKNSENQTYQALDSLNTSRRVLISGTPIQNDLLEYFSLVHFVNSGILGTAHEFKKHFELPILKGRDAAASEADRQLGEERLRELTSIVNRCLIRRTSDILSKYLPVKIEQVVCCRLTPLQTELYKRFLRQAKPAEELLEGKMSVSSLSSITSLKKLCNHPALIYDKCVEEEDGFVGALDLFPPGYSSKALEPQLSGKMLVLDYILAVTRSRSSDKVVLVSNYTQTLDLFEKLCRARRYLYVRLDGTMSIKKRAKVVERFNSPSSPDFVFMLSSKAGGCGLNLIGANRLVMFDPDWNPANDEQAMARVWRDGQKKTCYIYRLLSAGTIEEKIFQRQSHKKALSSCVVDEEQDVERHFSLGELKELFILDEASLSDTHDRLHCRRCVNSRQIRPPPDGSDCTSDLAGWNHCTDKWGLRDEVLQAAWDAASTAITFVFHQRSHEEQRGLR
A number is an active result; i = inactive; ? = inconclusive; nt = no result given; ! = repeats disagree.

SMILES | DENV2 CPE | RAD52 anneal inh | GSIS activator | dFosB act | MLL AF4-AF9 inh | RAD54 branch
Cc1cc(C)nc(Sc2ccc([N+](=O)[O-])cc2[N+](=O)[O-])n1 | nt | nt | i | i | nt | nt
Cc1ccc(-c2nc(CS(=O)CC(=O)NC(C)CCc3ccccc3)c(C)o2)cc1 (stereo unspecified) | i | i | i | i | i | i
O=C(Nc1ccccc1)N[C@H](Cc1ccccc1)Cn1cc(CN2C(=O)COC[C@H]2c2ccccc2)nn1 | 21 | i | nt | nt | i | i
Cc1cccc(S(=O)(=O)N2CCCCN3[C@@H](CO)[C@@H](c4ccc(-c5ccccc5)cc4)[C@@H]3C2)c1 | i | 64 | nt | nt | i | i
COc1ccc(N/C=C\C(=O)c2ccc(Br)cc2)cc1OC | nt | nt | 131 | i | nt | nt
COc1ccc(NC(=O)Nc2ccc3c(c2)C(=O)N([C@@H](C)CO)C[C@H](C)[C@H](CN(C)Cc2ccc(C(=O)O)cc2)OCCCC[C@H](C)O3)cc1 | 80.1 | i | i | nt | i | i
O=C(C[C@@H]1C=C[C@@H](NC(=O)Cc2ccccn2)[C@H](CO)O1)NCCCN1CCOCC1 | 38.1 | i | i | nt | i | i
O=[N+]([O-])c1ccc(Sc2ccncn2)c([N+](=O)[O-])c1 | i | i | 84.1 | nt | i | i
C[C@H](CO)N1C[C@H](C)[C@@H](CN(C)C(=O)C2CCCCC2)Oc2ncc(C#Cc3cccc(F)c3)cc2C1=O | i | i | i | nt | i | i
COCCNC(=O)c1ccc2c3n(nc2c1)-c1ccc(Cl)cc1CO3 | 121.8 | i | i | i | nt | i
C[C@H]1CN([C@@H](C)CO)C(=O)c2cc(NC(=O)c3ccncc3)ccc2O[C@@H]1CN(C)C(=O)NC1CCCCC1 | i | i | i | nt | i | i
CCOC(=O)N1CCC(NS(=O)(=O)c2ccc3c(c2)CCN3C(C)=O)CC1 | nt | nt | nt | i | nt | i
CS(=O)(=O)N1CCCCN2[C@@H](CO)[C@@H](c3ccc(C4=CCCC4)cc3)[C@@H]2C1 | 29.2 | i | i | nt | i | i
CN1[C@H](C(=O)NCCN2CCCC2)[C@@H](CO)[C@@H]2Cn3c(ccc(/C=C/c4ccccc4)c3=O)[C@@H]21 | i | i | i | nt | i | nt
COc1ccccc1-c1cn(CC[C@@H]2CC[C@@H](NC(=O)C3CC3)[C@H](CO)O2)nn1 | i | i | i | nt | i | i
COc1ccc(OCC(=O)NNC(=O)Cn2c(=O)cnc3ccccc32)cc1 | i | i | 76 | i | i | i
CCOC(=O)C1=C(COC(=O)/C=C/c2cccc(OC)c2OC)NC(=O)NC1C (stereo unspecified) | i | i | 57 | i | i | i
CN1CCN(c2ccc(-c3cc(NC=O)c4ncc(-c5ccc(F)cc5)n4c3)cc2)CC1 | i | i | i | nt | 38.0 | i
CCCCCc1ccc(OCCC[n+]2ccccc2)c(CCCCC)c1 | i | i | 192 | i | i | nt
O=C(O)C[C@@H]1C[C@H]2c3cc(NC(=O)NC4CCCCC4)ccc3O[C@H]2[C@@H](CO)O1 | i | i | i | nt | i | i
Cc1ccc(S(=O)(=O)N(C)C[C@H]2Oc3ccc(NC(=O)CCCN(C)C)cc3CC(=O)N([C@H](C)CO)C[C@H]2C)cc1 | i | i | i | nt | i | i
CC(=O)Nc1ccc(S(=O)(=O)NC2=C(N3CCN(c4ccc(F)cc4)CC3)C(=O)c3ccccc3C2=O)cc1 | nt | i | i | i | 45 | i
C[C@@H]1CCCCO[C@@H](CN(C)CC2CCCCC2)[C@H](C)CN([C@@H](C)CO)C(=O)c2cc(NC(=O)c3ccncc3)ccc2O1 | i | i | i | nt | i | i
Cc1cccc(-c2ccc([C@H]3[C@@H](CO)N4CCCCN(C(=O)c5cccnc5)C[C@H]34)cc2)c1 | i | i | i | nt | i | i
CCCN(C(=O)Cn1nc(C)c([N+](=O)[O-])c1C)c1c(N)n(Cc2ccccc2)c(=O)[nH]c1=O | i | i | i | 18.1 | i | i
Cc1ccc(S(=O)(=O)N[C@H]2CC[C@H](CCn3cc(C(C)C)nn3)O[C@H]2CO)cc1 | i | i | i | nt | i | i
CO[C@H]1CC[C@@H]2CCN(C)C(=O)[C@H](C)[C@@H](OC)CN(C)C(=O)c3cc(C#N)ccc3OC[C@@H]1O2 | i | i | i | nt | i | i
Cc1cc2cc(CNC(=O)c3ccc(S(=O)(=O)N4CCCC4)cc3)ccc2n1C | i | i | i | i | i | i
Cc1cc(C)cc(NC(=O)/C(C#N)=C/c2cn(CC(=O)NCc3ccco3)c3ccccc23)c1 | nt | nt | i | 33 | nt | nt
